High-throughput results deposited in PubChem by National Center for Advancing Translational Sciences (NCATS).
Shown are actives, neighbours in structure and some others; about 5.2% of the full set was active somewhere.
FBPA coupling cs – counter-screen for Giardia aldolase inhibitors: coupling enzyme system | coupling enzyme system counterscreen, AmpLite Red fluorescence | activity change, negative = inhibition, % at 58.2 µM, hits read low | AID 2472 | hit rate 0.67% among 290,000; in the data active = activity change below about -30%
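Fluorescence at 525 nm excitation and 598 nm emission measured inhibition of the coupled detection system without aldolase. Compounds (at 57.5 uM final) were preincubated 10 min at room temperature with coupling enzyme reagent before a 20 min substrate/AmpLite Red step.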
Tau fluor counter – counter-screen for tau fibril formation inhibitors; tau K18 P301L Alexa594 fluorescence, heparin fibrillization; Potency, µM (top dose mostly 57.7 µM), inactives show at the top dose activity change, negative = decrease; hit rate 0.93% among 280,000; note: potency is the fitted concentration of half-maximal effect; nearly all actives have a fitted effect of over 55% in size
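Human tau K18 P301L (15 uM unlabeled, 0.24 uM Alexa 594-labeled) in 100 mM sodium acetate pH 7 with 20 uM heparin, 6 hr at 37 C. ThT 30 uM added, 1 hr ambient; Alexa 594 FP and total fluorescence read at 555/632 nm.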
Sfp inh – blocks B. subtilis Sfp PPTase activity. Biochemical Sfp PPTase activity, qHTS. Potency, µM, inactives show largest response in the series, negative = inhibition, actives largely listed as inhibitors. hit rate 3.5% among 310,000. AID 1490;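 note: the enzyme is Sfp with the accession as filed and its product quenches rhodamine fluorescence; potency is the fitted concentration of half-maximal effect; 0% = enzyme reaction without inhibitor and -100% = no enzyme wells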
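With Hepes-Na pH 7.6 buffer containing 10 mM MgCl2, Sfp (15 nM) modified BHQ-2-YbbR (12.5 uM) using rhodamine-CoA (5 uM). Two reads 30 minutes apart at 525/598 nm yielded each well's rate.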
Tau fibril FP – inhibitors of human tau fibril formation; K18 P301L tau heparin fibrillization, Alexa594 FP, 6 h; AID 1468; hit rate 0.39% among 280,000; Potency, µM (highest dose often 57.7 µM), inactives show at the highest dose activity, negative = inhibition, usual class: inhibitors; note: potency is the fitted concentration of half-maximal effect; nearly all actives have a fitted effect of over 55% in size
Target sequence (P10636 561-689 P618L limits assumed): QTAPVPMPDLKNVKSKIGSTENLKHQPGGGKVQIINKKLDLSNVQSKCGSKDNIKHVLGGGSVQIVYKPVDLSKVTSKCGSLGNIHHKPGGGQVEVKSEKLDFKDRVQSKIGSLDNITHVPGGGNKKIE
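FP of Alexa 594-tau after heparin (20 uM) induction. Substrate: human K18 P301L, 15 uM unlabeled, 0.24 uM labeled. Buffer 100 mM sodium acetate pH 7. 6 hr, 37 C.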
Tau ThT inhib – blocks human tau fibril formation measured by thioflavin T. P10636. recombinant tau K18 P301L (four-repeat tau fragment), heparin-induced fibrillization, ThT fluorescence. Potency, µM (top dose mostly 57.4 µM), for inactives: at the highest dose activity, negative = inhibition, hits mostly inhibitors. hit rate 2.1% among 270,000. AID 1460; note: potency is the fitted concentration of half-maximal effect; nearly all actives have a fitted effect of over 55% in size
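Recombinant human tau K18 fragment […] carrying P301L, 15 uM unlabeled plus 0.24 uM Alexa 594-labeled, was fibrillized with 20 uM heparin in 100 mM sodium acetate pH 7 for 6 hr at 37 C; 30 uM ThT fluorescence read after 1 hr.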
An asterisk follows results filed as active; u = inconclusive; x = not tested or not shown; [ ] = remark or other dose. Unless noted, calls come from the whole dose curve; as a rule, active = well fitted curve in the direction sought with a large enough effect; inconclusive = small, poorly fitted or top-dose-only effect, or another doubt; inactive = no such curve, though single readings can be large; an effect the other way counts as inactive or inconclusive. Unless noted, % is set by controls: 0 for no effect and ±100 for the full control effect.

SMILES	FBPA coupling cs	Tau fluor counter	Sfp inh	Tau fibril FP	Tau ThT inhib
c1cncc(C2CCCCN2)c1 (centres undefined)	1.9	0.0%	32.8%	-2.0%	-4.9%
N[C@@H](CSCCCO)C(=O)O	x	x	50.1µM*	x	x
O=C1NC(=O)N(c2ccc3c(c2)OCO3)C(=O)/C1=C/c1cccs1	1.6	-17.7%	11.2µM*	-0.5%	u
Cc1cc(C)cc(C(=O)OC2C[C@H]3CC[C@@H](C2)N3C)c1 (some centres undefined)	3.7	5.0%	-0.4%	8.8%	2.3%
CC(=O)OC[C@H](N)C(=O)c1ccccc1	3.9	-9.7%	-0.9%	5.0%	-12.9%
CCN1C(=O)c2ccccc2Sc2ccc(NC(=O)c3ccc(C)c(F)c3)cc21	x	-19.3%	x	u	5.3%
O=C(Nc1ccc(Cl)cc1)O/N=C(\c1ccccc1)c1ccccn1	1.8	-12.8%	39.8µM*	-4.6%	-6.3%
CN1CCN2c3ccc(N)cc3CC3(C(=O)NC(=O)NC3=O)C2C1 (centres undefined)	-9.7	-21.8%	22.4µM*	-12.2%	x
O=C(COc1ccc(Br)cc1)N1CCN(C2CCCC2)CC1	4.4	-7.7%	-2.9%	-1.4%	-10.3%
Cc1ccc(N2C(=O)NC(=O)/C(=C/c3ccc(-c4ccc(C(=O)O)c(Cl)c4)o3)C2=O)cc1	6.0	-11.6%	31.6µM*	3.5%	u
CC(=O)Oc1c2c(c(CC=C(C)C)c3c1C(=O)C1=CC4CC5C(C)(C)OC(C/C=C(\C)C(=O)O)(C4=O)[C@]15O3)OC(C)(CCC=C(C)C)C=C2 (some centres undefined)	-1.9	u	25.1µM*	10µM*	7.08µM*
C[n+]1c2ccccc2nc2ccc(NCCO)cc21	-28.1	x	79.4µM*	x	x
CCC12CCCN3CCC4(c5ccc(OC)c(O)c5N(C(C)=O)C4CC1)C32 (centres undefined)	1.1	-6.9%	11.6%	-2.6%	-1.3%
NC(=O)c1cn(C2OC(CO)C(O)C2O)c2ncnc(N)c12 (centres undefined)	2.2	-2.2%	6.0%	-0.1%	2.7%
Cc1c(C(=O)c2cccc3ccccc23)c2cccc3c2n1[C@@H](CN1CCOCC1)CO3	0.8	u	7.1%	-10.6%	-20.2%
C=C(C=O)C[C@@H]1C[C@H](O)C2OC3C[C@]4(C)OC5/C=C\CC6OC7C(CC=CCC6OC5CCCC4OC3CC2O1)OC1CC2OC3CC(=O)OC3C[C@@H](C)C[C@@]2(C)OC1C[C@@H]7C (some centres undefined)	-3.9	-14.9%	-0.7%	3.98µM*	3.55µM*
O=C1NC(=O)N(Cc2ccccc2)C(=O)/C1=C/N1CCCc2ccccc21	0.3	-23.9%	-25.8%	u	10µM*
Cc1ccc(C(=O)N[C@@H](C)CN2C3=NC[C@H](Cc4ccccc4)N3C[C@H]2Cc2ccc(O)cc2)cc1Br	5.2	-14.0%	56.2µM*	5.8%	u
COc1ccc(N/N=C/c2c(O)n(-c3ccc(C)c(C)c3)c(=O)[nH]c2=O)cc1	1.1	-25.5%	-25.1%	u	17.8µM*
COc1cc2c(cc1OC)-c1c(OC)c(OC)cc3c1[C@H](C2)N(C)CC3	-33.8*	-13.2%	-0.8%	-10.4%	u
COC(=O)/C(C)=C\CC12OC(C)(C)C3CC(C=C4C(=O)c5c(OC)c6c(c(CC=C(C)C)c5OC431)OC(C)(CCC=C(C)C)C=C6)C2=O (centres undefined)	-1.6	-21.6%	u	u	28.2µM*
C=CCN1CCc2cccc3c2C1Cc1ccc(O)c(O)c1-3 (centres undefined)	x	14.1µM*[quencher]	44.7µM*	u	14.1µM*
CCCCC/C=C\C/C=C\C/C=C\C/C=C\CCCC(=O)N(Cc1ccc(O)c(Cl)c1)Cc1ccc(O)c(Cl)c1	3.5	6.0%	-5.2%	-2.1%	13.7%
CC(=O)C1CCC2C3CCC4CC(C)(O)CCC4(C)C3CCC12C (centres undefined)	0.9	x	24.9%	x	x
COC1(C)CC(c2ccccc2)c2c(c3ccccc3oc2=O)O1 (centres undefined)	-0.7	x	-5.2%	x	x
SMILES	FBPA coupling cs	Tau fluor counter	Sfp inh	Tau fibril FP	Tau ThT inhib
CO[C@H]1[C@@H](O)CC(OC2[C@@H](O)CC(OC3[C@@H](O)C[C@H](OC4CC[C@@]5(C)C(CCC6C5CC(O)[C@]5(C)[C@H](C7=CC(=O)OC7)CCC65O)C4)O[C@@H]3C)O[C@@H]2C)O[C@@H]1C (some centres undefined)	x	x	-7.4%	x	x
C/C(=N\NC(=O)c1ccccc1O)c1c(O)n(Cc2ccccc2)c(=O)[nH]c1=O	12.6	u	17.6%	12.5%	14.1µM*
N#Cc1ccc(CN2CC[C@@]3(CCCN(C(=O)Oc4ccccc4)C3)C2)cc1	0.0	x	25.0%	x	x
COc1ccc(OC)c(N2C(=O)NC(=O)/C(=C/c3ccc([N+](=O)[O-])s3)C2=O)c1	-33.4*	u	10µM*	14.1µM*	12.6µM*
CC1CCN(S(=O)(=O)c2ccc(NN=C(C#N)C#N)cc2)CC1	5.6	u	15.6%	-2.0%	14.1µM*
O=C(Nc1ccc(Cl)c(Cl)c1)c1ccco1	0.9	x	6.7%	x	x
O=C1NC(=O)N(c2ccccc2)C(=O)/C1=C/c1ccc2c(c1)Cc1ccccc1-2	4.4	-13.2%	50.1µM*	u	u
CCOc1cc(C2C(C#N)=C(N)Oc3c2c(=O)oc2ccccc32)ccc1OC(=O)c1cccs1 (centres undefined)	2.2	u	50.1µM*	u	-10.7%
COc1ccccc1N1C(=O)NC(=O)/C(=C/c2ccc3c(c2)Cc2ccccc2-3)C1=O	0.8	-2.8%	50.1µM*	-8.1%	u
COc1ccc(OC)c(N2C(=O)/C(=C/c3ccco3)C(=O)NC2=S)c1	0.1	x	17.8µM*	x	x
CCOc1ccc(CCNC(=O)c2cc3c(-c4cccc(OC)c4)nn(C)c3s2)cc1OCC	x	u	x	-17.9%	u
Cc1cc(-c2nc3ncccc3o2)ccc1NC(=O)c1ccccc1Br	x	-13.8%	x	0.6%	u
COc1ccc2c(c1O)-c1cccc3c1C(C2)N(C)CC3 (centres undefined)	x	-24.2%	x	u	u
CCc1ccc(N2C(=O)NC(=O)/C(=C/c3ccsc3)C2=O)cc1	-0.1	-11.8%	50.1µM*	-5.4%	u
c1cncc(C2Nc3cccc4cccc(c34)N2)c1	-15.4	14.1µM*[quencher]	u	u	12.6µM*
CCOC(=O)C1CCN(Cc2c(F)cccc2Cl)CC1	1.1	8.2%	u	0.7%	5.0%
C[C@@H](NC(=O)[C@@H](N)Cc1ccc(O)cc1)C(=O)NCC(=O)N(C)[C@@H](Cc1ccccc1)C(=O)NCCO	2.9	x	1.9%	x	x
COC(=O)CC1=C(C(=O)OC)C2(C(=O)Nc3c(C)cccc32)C(C#N)=C(N)O1 (centres undefined)	-37.9*	-8.8%	-5.0%	2.2%	-9.4%
C#CCN1CC(=O)N(COC(=O)[C@@H]2[C@@H](C=C(C)C)C2(C)C)C1=O	x	x	11.9%	x	x
CC(N)(COP(=O)(O)Oc1ccccc1)C(=O)O (centres undefined)	x	-5.0%	u	1.5%	-0.6%
COc1ccc(-c2c3c(=O)n(C)c(=O)n(C)c3c3n2-c2ccccc2NC3c2ccccc2OC)cc1 (centres undefined)	x	-9.1%	x	9.8%	u
CCN(CC)c1ccc(C=C2C(=O)NC(=S)NC2=O)cc1	-26.1	u	3.16µM*	-7.4%	u
